Source: PubChem
Hits are enriched below; roughly 6% of the tested compounds scored in any of these assays.
Tau fluor cs: counter-screen for tau fibril formation inhibitors | 280,000 compounds, 0.93% hits | AID 1463 | Potency, µM (titrated, usually from 57.7 µM), without a hit: at the top dose activity change, negative = decrease | tau K18 P301L Alexa594 fluorescence, heparin fibrillization; note: nearly all actives have a fitted effect of over 55% in size
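Human tau K18 P301L (15 uM unlabeled, 0.24 uM Alexa 594-labeled) in 100 mM sodium acetate pH 7 with 20 uM heparin, 6 hr at 37 C. ThT 30 uM added, 1 hr ambient; Alexa 594 FP and total fluorescence read at 555/632 nm.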
Tau fibril ThT: inhibitors of human tau fibril formation, thioflavin T binding. P10636. recombinant tau K18 P301L, heparin-induced fibrillization, ThT fluorescence. Potency, µM (top dose mostly 57.4 µM), without a hit: at the top dose activity, negative = inhibition, hits mostly inhibitors. 270,000 compounds, 2.1% hits. AID 1460; note: nearly all actives have a fitted effect of over 55% in size
Target sequence (P10636 561-689 P618L limits assumed): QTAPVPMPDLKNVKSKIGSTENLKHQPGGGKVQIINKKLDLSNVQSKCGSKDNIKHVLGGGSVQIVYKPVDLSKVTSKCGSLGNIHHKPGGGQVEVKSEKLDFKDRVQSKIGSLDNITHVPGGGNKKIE
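Heparin-induced fibrillization of the P301L-mutant K18 repeat-domain fragment of human tau was followed by ThT binding in quantitative high-throughput format.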
VDR inhibitor: vitamin D3 receptor (human) inhibition | P11473 | VDR-SRC2-3 peptide fluorescence polarization, 2 h | Potency, µM, inactives show max response, negative = inhibition, actives largely listed as inhibitors | 400,000 compounds, 0.93% hits
Target sequence (P11473 whole entry, looked up): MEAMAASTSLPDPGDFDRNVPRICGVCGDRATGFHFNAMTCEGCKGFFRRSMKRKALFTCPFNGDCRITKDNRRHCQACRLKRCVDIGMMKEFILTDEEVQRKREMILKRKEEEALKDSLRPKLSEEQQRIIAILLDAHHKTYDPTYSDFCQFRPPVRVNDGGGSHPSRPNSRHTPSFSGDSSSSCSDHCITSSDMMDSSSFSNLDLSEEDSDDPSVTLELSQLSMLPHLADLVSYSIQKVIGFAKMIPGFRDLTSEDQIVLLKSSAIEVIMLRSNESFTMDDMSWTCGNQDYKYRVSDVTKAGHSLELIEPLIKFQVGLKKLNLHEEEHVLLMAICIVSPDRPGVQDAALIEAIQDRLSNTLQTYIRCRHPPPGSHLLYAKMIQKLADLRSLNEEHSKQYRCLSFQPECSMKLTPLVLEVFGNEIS
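Compounds are added to VDR with labelled SRC2-3 coactivator peptide and held 2 h at room temperature. Inhibition of the VDR–peptide interaction is then read as a change in fluorescence polarization.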
PLK1 PBD block: PLK1 (human) polo-box domain binding inhibition. P53350. Plk1 PBD binding of FITC phosphopeptide, fluorescence polarization. Potency, µM, without a hit: max response, negative = inhibition, hits mostly inhibitors. 360,000 compounds, 2.8% hits. AID 720504; note: series mostly up to about 57 µM; nearly all actives have a fitted effect of over 65% in size
Sfp inh: blocks B. subtilis Sfp PPTase activity. Q9F4F7. Biochemical Sfp PPTase activity, qHTS. Potency, µM, for the others: largest response in the series, negative = inhibition, usual class: inhibitors. 310,000 compounds, 3.5% hits;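 note: the enzyme is Sfp with the accession as filed and its product quenches rhodamine fluorescence; 0% = enzyme reaction without inhibitor and -100% = no enzyme wells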
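With Hepes-Na pH 7.6 buffer containing 10 mM MgCl2, Sfp (15 nM) modified BHQ-2-YbbR (12.5 uM) using rhodamine-CoA (5 uM). Two reads 30 minutes apart at 525/598 nm yielded each well's rate.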
Tau FP inhib: blocks human tau fibril formation measured by polarization; 280,000 compounds, 0.39% hits; K18 P301L tau heparin fibrillization, Alexa594 FP, 6 h; P10636; Potency, µM (highest dose often 57.7 µM), inactives show at the top dose activity, negative = inhibition, hits mostly inhibitors; note: nearly all actives have a fitted effect of over 55% in size
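Heparin (20 uM) drove fibril formation of recombinant tau K18 P301L, 15 uM unlabeled with 0.24 uM Alexa 594 label, for 6 hr at 37 C in 100 mM sodium acetate pH 7. Fluorescence polarization (555/632 nm) read 1 hr after 30 uM ThT.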
Active calls of the source: *; ? = inconclusive; . = no result shown; ! = not active in a repeat; [ ] = dose if it differs, or a comment. Calls come from the whole dose curve; as a rule, active = well fitted curve in the direction sought with a large enough effect; inconclusive = small, poorly fitted or top-dose-only effect, or another doubt; inactive = no such curve, though single readings can be large; an effect the other way counts as inactive or inconclusive. Unless noted, % is set by controls: 0 for no effect and ±100 for the full control effect; potency is the fitted concentration of half-maximal effect.

SMILES	Tau fluor cs	Tau fibril ThT	VDR inhibitor	PLK1 PBD block	Sfp inh	Tau FP inhib
COc1ccc(Nc2nc3ccccc3n3c(N)nnc23)cc1	?	?	-1%	.	.	4%
CCC(c1nnnn1Cc1ccccc1)N(Cc1ccco1)Cc1cc2cc(OC)ccc2[nH]c1=O (stereo not given)	?	?	-5%	1%	-22%	?
CSc1ccc(CN2CCC(C)(Oc3ccc(F)cc3)C2)cc1 (stereo not given)	.	.	.	-5%	.	.
O=C(Nc1ccc2ccccc2c1)C(c1ccc(C(F)(F)F)cc1)n1c(=O)c(-c2cc3ccccc3[nH]2)nc2ccccc21 (stereo not given)	.	.	.	0%	.	.
S=C(NCc1ccco1)Nc1ccc(Cl)cn1	.	.	-9%	?	-7%	.
CNc1nc(C(=O)O)nc(N2CCOCC2)n1	-2%	-12%	-13%	0%	56µM*	-2%
O=C1c2ccccc2C(=O)N1OS(=O)(=O)c1ccccc1	-15%	?	.	.	10µM*	?
Cc1ccc(O)c(-c2n[nH]c3c2C(c2ccc(F)cc2)N(Cc2ccco2)C3=O)c1 (stereo not given)	14µM*[quencher]	?	-11%	.	.	4%
O=C(CC1N=C2c3ccccc3N=C(SCc3ccccc3F)N2C1=O)NCCc1ccccc1 (stereo not given)	-5%	-6%	14%	.	.	1%
CCc1ccc(C(c2ccccc2)c2c[nH]c3ccc(C)cc23)s1 (stereo not given)	10µM*[quencher]	13µM*	?	.	.	?
CCOC(=O)c1nc(Nc2ccc(Nc3ccccc3)cc2)c2ccccc2n1	7.1µM*[quencher]	5µM*	-16%	5%	9%	5%
O=C1CCCCCCCN1Cc1ccccc1	.	.	-4%	-5%	.	.
Cc1c(Cc2ccccc2)sc(NC(=O)/C=C/c2cccc3ccccc23)c1C(N)=O	-25%	-10%	?	7.5µM*	-16%	-4%
CCN1c2ccccc2-c2nc(SCC(=O)Nc3cccc(C)c3C)ncc2S1(=O)=O	-20%	4%	-5%	.	.	-11%
COc1ccc(C2c3cc(OC)c(OC)cc3Cc3c4cc(OC)c(OC)cc4cc[n+]32)cc1OC (stereo not given)	-6%	-10%	-14%	.	-15%	0%
CCn1cc(/C=C(\NC(=O)c2ccc(OC)c(OC)c2)C(=O)N2CCN(C)CC2)c2ccccc21	.	.	?	27µM*	5%	.
CCOC(=O)CSc1nc(C)cc(C)c1C#N	-4%	-14%	-16%	?	56µM*	3%
O=C(O)c1cccc(-c2csc(C(O)c3cccc(Cl)c3)n2)c1 (stereo not given)	.	.	.	-8%	.	.
Cc1ccccc1C(=O)NC(=S)Nc1sc2c(c1C#N)CCC(C)C2 (stereo not given)	-23%	?	-12%	19µM*	-23%	-4%
O=C(NC(=S)N1CCCc2ccccc21)c1ccccc1	-20%	?	-10%	-17%	-1%	9%
N#C/C(=N\Nc1ccc(S(=O)(=O)N2CCOCC2)cc1)C(N)=S	-17%	?	-20%	?	45µM*	0%
CCOc1ccc(CNC(=O)C2=Cc3cc(Br)ccc3OC2)cc1OC	-26%	1%	-4%	.	.	-15%
O=C(CN1CCN(C(=O)C2CC2)CC1)Nc1ccc(Cl)cc1F	.	.	5%	-7%	.	.
Cc1nc2c3cc(F)ccc3n(Cc3ccc(F)cc3)c2s1	6%	9%	?	-21%	?	5%
Cc1c(NC(=O)Oc2ccccc2)sc(=S)n1C	-9%	-15%	-5%	15µM*	56µM*	5%
SMILES	Tau fluor cs	Tau fibril ThT	VDR inhibitor	PLK1 PBD block	Sfp inh	Tau FP inhib
Clc1cccc(/C(Cc2nc3ccccc3[nH]2)=N\Nc2ccccc2)c1	7.1µM*[quencher]	?	-17%	-10%	11%	?
Cc1cc(Cl)nc2c(C(C)C)cccc12	-5%	-2%	-21%	17µM*	19%	-6%
C/C(=N\NC(=O)CC#N)C1COc2ccccc2O1 (stereo not given)	-13%	-11%	?	21µM*	15%	-8%
COc1ccc(CN2COc3ccc4c(-c5ccc(OC)cc5)cc(=O)oc4c3C2)cc1	-23%	?	1%	.	.	0%
CN(NC1CC(=O)N(c2ccccc2)C1=O)c1ccccc1 (stereo not given)	-7%	?	13%	-14%	45µM*	-14%
CCn1c(=O)[nH]c2ccccc21	-2%	0%	9%	.	5%	-5%
CCOC(=O)c1ccc(CN(Cc2ccc(F)cc2)S(=O)(=O)c2ccc(F)c(C(=O)Nc3c(C)cccc3C)c2)cc1	-3%	4%	-3%	.	.	-10%
C=CCN1C=C2C(=O)C(C)(OC(=O)CCC(=O)OC)C(=O)C(Br)=C2C=C1c1ccc(OC)cc1 (stereo not given)	-8%[11.6 µM]	14µM*!	?	?	13%	?
CO[C@@H]1COC(=O)[C@H](C)NC(=O)C/C=C\[C@@H](C)[C@H](OC)COC(=O)[C@H](C)NC(=O)C/C=C\[C@H]1C	-9%[11.6 µM]	-14%[11.5 µM]	.	.	23%	-1%[11.6 µM]
O=c1c(C(c2ccc(Br)cc2)c2c(O)nc3n(c2=O)CCCS3)c(O)nc2n1CCCS2	-29%	?	-15%	?	?	?
CC(=O)c1cccc(NC(=O)c2cnn(-c3cccc(C)c3)c2-n2cccc2)c1	-14%	5%	14%	.	.	-14%
COc1ccc(S(=O)(=O)N2CCCC(C(=O)NCCC(C)C)C2)cc1 (stereo not given)	-4%	4%	-13%	24µM*	-5%	-5%
CC(=O)Nc1ccc(S(=O)(=O)Nc2cc([N+](=O)[O-])ccc2C)cc1	-5%	-5%	?	6.7µM*	20%	4%
CC(C)COC(=O)c1cccc2c1-c1ccccc1/C2=N\O	-29%	-5%	12%	-2%	-7%	28µM*
Nc1ncnc2[nH]c(=O)[nH]c12	-2%	-5%	11%	.	11%	-1%
CC(=O)N1CCN(c2nc3ccc([N+](=O)[O-])cc3s2)CC1	.	.	-25%	-6%	11%	.
Cc1ccc(N2C(=O)C3CCCN3C2=S)c(C)c1 (stereo not given)	.	.	2%	?	.	.
N#CC1=C(N)SC2(CCCCC2)SC1c1ccccc1 (stereo not given)	-15%	?	-29%	21µM*	10µM*	-18%
CC1CCC2(C(=O)O)CCC3(C)C(=CCC4C3(C)CCC3[C@@]4(C)CC(O)C(O)[C@@]3(C)CO)C2C1C (stereo not given in full)	1%	3%	15%	.	6%	0%
Cc1cc(N)n2ncc(-c3cccc(Br)c3)c2n1	16µM*[quencher]	?	6%	-8%	5%	2%
Cc1ccc(C(=O)N2CCN(Cc3ccc4c(c3)OCO4)CC2)o1	-1%	-11%	-2%	1%	7%	-4%
O=C(/C=C/c1ccc(Cl)cc1)NC1CC2CCC1C2 (stereo not given)	-2%	-1%	-1%	-18%	-25%	-6%
COc1cccc(OCCNc2cc(Cl)ccc2[N+](=O)[O-])c1	-30%	8.9µM*	4%	-1%	2%	-4%
O=C(O)c1cccnc1SCc1cccc(Br)c1	.	.	-5%	-4%	2%	.
COC(=O)CCC(=O)OC1(C)C(=O)C2=CN(C3CCCC3)C(c3ccc(OC)cc3)=CC2=C(Br)C1=O (stereo not given)	-14%[11.6 µM]	16µM*	?	?	?	?
O=C(OCCN1C(=O)c2cccc3c(N4CCOCC4)ccc(c23)C1=O)c1ccc(Cl)cc1Cl	-19%	8%	7%	19µM*	9%	-5%
